Laboratory results from PubChem BioAssay (Tox21).
Records with an inconclusive call do not appear. Active and inactive are the calls of the source. Unless noted, calls come from the whole dose curve; as a rule, active = well fitted curve in the direction sought with a large enough effect in the repeat runs; inconclusive = weak or mixed curves; inactive = no such curve, though single readings can be large; an effect the other way counts as inactive or inconclusive.

Experiments:
[1] = qHTS assay for small molecule agonists of the p53 signaling pathway (AID 651631; calls by dose curve; note: nearly all actives have a fitted effect of over 15% in size)
Method in brief: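 Agonist mode screen using a stably integrated beta-lactamase gene under p53 response elements in HCT-116 cells. Compound exposure lasts 16 h at 37 °C; fluorescence intensity is measured following 2 h FRET substrate loading.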

[2] = qHTS assay for small molecules that induce genotoxicity in human embryonic kidney cells expressing luciferase-tagged ATAD5 (AID 651632); note: nearly all actives have a fitted effect of over 15% in size
Method in brief: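 Concentration-response screen for ATAD5 upregulation in HEK293T luciferase reporter cells; 16 hr treatment at 37C, then luminescence after 30 min with Amplite at room temperature.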

[3] = qHTS assay for small molecules that induce genotoxicity in human embryonic kidney cells expressing luciferase-tagged ATAD5 - cell viability (AID 651634; calls by dose curve; note: nearly all actives have a fitted effect of over 25% in size)
Method in brief: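 15.5 hr compound or vehicle exposure of HEK293T cells expressing luciferase-tagged ATAD5 at 37C; live-cell protease activity is read by fluorescence after 30 min of CellTiter-Fluor.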

[4] = qHTS assay for small molecule disruptors of the mitochondrial membrane potential - cell viability (AID 720634; calls by dose curve;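 note: human HepG2 liver cancer cells; series mostly up to about 83 µM; nearly all actives have a fitted effect of over 20% in size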)
Method in brief: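 In this qHTS format, HepG2 cells plated overnight were pinned with compound, incubated 1 hr, and assayed for ATP luminescence with CellTiter-Glo after m-MPI dye addition.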

[5] = qHTS assay for small molecule disruptors of the mitochondrial membrane potential (AID 720635)
Method in brief: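 HepG2 cells exposed to compound 1 hr at 37C, then Mito-MPS dye 30 min. Ratio read of aggregate (540/590 nm) versus monomer (490/535 nm) fluorescence.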

[6] = qHTS assay to test for compound auto fluorescence at 590 nm (red) in HepG2 cells (AID 720674)
Method in brief: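 HepG2 cells, 2,000 per well in MEM with 10% FBS, attached overnight at 37 C, then got 23 nL compound or DMSO. After 1 hr at 37 C, 5% CO2, red fluorescence was read at 540/590 nm against Rose Bengal sodium as reference.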

[7] = qHTS assay to test for compound auto fluorescence at 535 nm (green) in HepG2 cells (AID 720675)
[8] = qHTS assay to test for compound auto fluorescence at 460 nm (blue) in HEK293 cells (AID 720678)
Method in brief: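 Auto fluorescence in the blue band was quantified as triamterene equivalency. HEK293 cells were seeded at 2,000/well, dosed after a 4-5 hr attachment, and kept overnight at 37C before the 405/460 nm reading.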

[9] = qHTS assay to test for compound auto fluorescence at 590 nm (red) in HEK293 cells (AID 720679)
Method in brief: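 Autofluorescence equivalency to Rose Bengal sodium, 540/590nm, in HEK293 cells exposed overnight to 23 nL compound per well.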

[10] = qHTS assay to test for compound auto fluorescence at 535 nm (green) in HEK293 cells (AID 720680)
[11] = qHTS assay to test for compound auto fluorescence at 460 nm (blue) in HEK293 cell free culture (AID 720681)
Method in brief: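 Compounds were added to cell-free DMEM with 10% FBS and fluorescence read directly. The blue channel used 405 nm excitation and 460 nm emission, with triamterene as the reference fluorophore.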

[12] = qHTS assay to test for compound auto fluorescence at 535 nm (green) in HEK293 cell free culture (AID 720682)
Method in brief: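 No cells present: wells hold DMEM supplemented with 10% FBS, into which compound or vehicle is pinned. Green emission is then recorded (485 nm excitation, 535 nm emission) and scaled to fluorescein.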

[13] = qHTS assay to test for compound auto fluorescence at 590 nm (red) in HEK293 cell free culture (AID 720683)
Method in brief: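 Cell-free wells of DMEM with 10% FBS received compound, and intrinsic fluorescence was read at excitation/emission 540/590 nm. Values expressed as equivalence to Rose Bengal sodium.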

[14] = qHTS assay to test for compound auto fluorescence at 590 nm (red) in HepG2 cell free culture (AID 720684)
Method in brief: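 Auto fluorescence equivalency versus Rose Bengal sodium, red channel Ex/Em 540/590 nm; compounds in cell-free MEM/10% FBS; DMSO vehicle control.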

[15] = qHTS assay to test for compound auto fluorescence at 460 nm (blue) in HepG2 cell free culture (AID 720685)
Method in brief: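 Cell-free plates of MEM plus 10% FBS received 23 nL compound or DMSO vehicle; blue-channel (405/460 nm) intensity scored against triamterene as reference fluorophore.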

[16] = qHTS assay to test for compound auto fluorescence at 535 nm (green) in HepG2 cell free culture (AID 720686)
[17] = qHTS assay to test for compound auto fluorescence at 460 nm (blue) in HepG2 cells (AID 720687)
Method in brief: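 HepG2 cells in MEM with 10% FBS, attached overnight at 37 C, were exposed to compound or DMSO for 1 hr at 37 C, 5% CO2. Blue fluorescence was read at 405/460 nm, with triamterene as reference fluorophore.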

[18] = qHTS assay for small molecule agonists of the p53 signaling pathway - cell viability (AID 651633; calls by dose curve;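 note: p53RE-bla HCT reporter cells with a stable beta-lactamase p53 reporter; series mostly up to about 83 µM; nearly all actives have a fitted effect of over 30% in size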)
Method in brief: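 p53RE-bla cells were treated with compound for 16 hours at 37 C. Cytotoxicity was then measured as CellTiter-Glo luminescence after 30 min at room temperature.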

[19] = biological target: Glucocorticoid receptor (Homo sapiens) (UniProt P04150); experiment: qHTS assay to identify small molecule agonists of the glucocorticoid receptor (GR) signaling pathway (AID 720691; active = well fitted activation curve with a large enough effect in the signal ratio in the repeat runs, not every such curve was filed as active; the % refers to the signal ratio)
Method in brief: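 Measures GR pathway activation through a GRE-beta-lactamase reporter stably integrated in HeLa cells, with 18 h compound treatment at 37 C and fluorescence detection using a FRET substrate.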

[20] = biological target: Glucocorticoid receptor (Homo sapiens) (UniProt P04150); experiment: qHTS assay to identify small molecule antagonists of the glucocorticoid receptor (GR) signaling pathway (AID 720692; active = well fitted inhibition curve with a large enough effect in the signal ratio in the repeat runs, not every such curve was filed as active; the % refers to the signal ratio)
Method in brief: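 Tox21 10K library screened in concentration-response for blockade of dexamethasone (5 nM final)-induced GRE-bla reporter activity in HeLa cells; 18 h treatment, fluorescence read.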
% is set by controls: 0 for no effect and ±100 for the full control effect.

Sequence of Glucocorticoid receptor (Homo sapiens) (P04150 whole entry, looked up): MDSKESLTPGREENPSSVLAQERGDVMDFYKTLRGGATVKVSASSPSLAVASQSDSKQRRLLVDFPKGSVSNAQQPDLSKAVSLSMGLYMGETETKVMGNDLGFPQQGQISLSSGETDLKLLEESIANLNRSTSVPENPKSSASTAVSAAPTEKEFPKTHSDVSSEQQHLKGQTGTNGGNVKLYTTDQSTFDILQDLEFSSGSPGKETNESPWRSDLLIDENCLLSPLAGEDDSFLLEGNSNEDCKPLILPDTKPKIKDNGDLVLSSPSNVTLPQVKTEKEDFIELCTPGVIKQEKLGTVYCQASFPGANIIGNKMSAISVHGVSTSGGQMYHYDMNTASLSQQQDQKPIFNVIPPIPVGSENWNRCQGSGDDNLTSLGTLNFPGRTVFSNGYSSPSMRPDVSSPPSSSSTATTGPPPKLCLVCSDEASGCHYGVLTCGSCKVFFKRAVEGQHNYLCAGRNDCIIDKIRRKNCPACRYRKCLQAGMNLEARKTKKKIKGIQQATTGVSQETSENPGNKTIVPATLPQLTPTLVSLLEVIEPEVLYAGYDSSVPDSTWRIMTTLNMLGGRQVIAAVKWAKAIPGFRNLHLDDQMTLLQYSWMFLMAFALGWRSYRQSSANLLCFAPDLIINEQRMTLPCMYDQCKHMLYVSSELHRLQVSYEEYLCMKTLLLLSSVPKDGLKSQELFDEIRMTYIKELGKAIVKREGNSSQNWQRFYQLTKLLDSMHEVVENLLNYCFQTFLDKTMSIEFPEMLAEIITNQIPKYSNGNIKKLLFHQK

CCCCCSCCCCC
inactive: outcome [1] | Potency [2] | Potency [3] | Potency [4] | Potency [5] | outcome [6] | outcome [7] | outcome [8] | outcome [9] | outcome [10] | outcome [11] | outcome [12] | outcome [13] | outcome [14] | outcome [15] | outcome [16] | outcome [17]

CN1CCN(c2cc3c(cc2F)c(=O)c(C(=O)O)cn3-c2ccc(F)cc2)CC1
inactive: outcome [1] | Potency [2] | outcome [18] | Potency [3] | outcome [6] | outcome [7] | outcome [8] | outcome [9] | outcome [10] | outcome [11] | outcome [12] | outcome [13] | outcome [15] | outcome [16] | outcome [17] | Potency [19]

CC/C=C\CC/C=C/C(OCC)OCC
inactive: outcome [1] | Potency [2] | outcome [18] | Potency [3] | Potency [4] | outcome [6] | outcome [7] | outcome [8] | outcome [9] | outcome [10] | outcome [11] | outcome [12] | outcome [13] | outcome [14] | outcome [16] | outcome [17] | Potency [19]

C/C=C(\C)C#N
inactive: outcome [1] | Potency [2] | outcome [18] | Potency [3] | Potency [4] | outcome [6] | outcome [7] | outcome [8] | outcome [9] | outcome [10] | outcome [12] | outcome [13] | outcome [14] | outcome [15] | outcome [16] | outcome [17]

CS(=O)(=O)O
inactive: outcome [1] | Potency [2] | outcome [18] | Potency [3] | Potency [4] | outcome [6] | outcome [7] | outcome [8] | outcome [9] | outcome [10] | outcome [12] | outcome [13] | outcome [14] | outcome [15] | outcome [16] | outcome [17] | Potency [19] | Potency [20]

ClC(Cl)(Br)Br
inactive: outcome [1] | Potency [2] | outcome [18] | Potency [3] | Potency [4] | outcome [6] | outcome [7] | outcome [8] | outcome [9] | outcome [10] | outcome [11] | outcome [12] | outcome [13] | outcome [15] | outcome [16] | outcome [17] | Potency [19] | Potency [20]

CN1CCC(=C2c3ccccc3CC(=O)c3sccc32)CC1
inactive: outcome [1] | Potency [2] | outcome [18] | Potency [3] | Potency [4] | outcome [6] | outcome [7] | outcome [8] | outcome [9] | outcome [10] | outcome [11] | outcome [13] | outcome [15] | outcome [16] | outcome [17] | Potency [20]

C[N+](C)(C)CCCCCC[N+](C)(C)C
inactive: outcome [1] | Potency [2] | outcome [18] | Potency [3] | Potency [4] | outcome [6] | outcome [7] | outcome [8] | outcome [9] | outcome [10] | outcome [11] | outcome [12] | outcome [13] | outcome [15] | outcome [16] | outcome [17]

C=C(C)C(=O)OCCCCCCCC(C)C
inactive: outcome [1] | Potency [2] | outcome [18] | Potency [3] | outcome [6] | outcome [7] | outcome [8] | outcome [9] | outcome [10] | outcome [11] | outcome [13] | outcome [14] | outcome [15] | outcome [16] | outcome [17] | Potency [19]

OC(CCN1CCCCC1)(c1ccccc1)C1CC2C=CC1C2 (centres undefined)
inactive: outcome [1] | Potency [2] | outcome [18] | Potency [3] | Potency [4] | outcome [6] | outcome [7] | outcome [8] | outcome [9] | outcome [10] | outcome [12] | outcome [13] | outcome [14] | outcome [15] | outcome [16] | outcome [17] | Potency [19] | Potency [20]

CC(=O)c1ccccc1O
inactive: outcome [1] | Potency [2] | outcome [18] | Potency [3] | Potency [4] | outcome [6] | outcome [7] | outcome [8] | outcome [9] | outcome [10] | outcome [13] | outcome [15] | outcome [16] | outcome [17]

CCCCCCCCCCCCN(CCCCCCCCCCCC)CCCCCCCCCCCC
inactive: outcome [1] | Potency [2] | outcome [18] | Potency [3] | Potency [4] | outcome [6] | outcome [7] | outcome [8] | outcome [9] | outcome [10] | outcome [11] | outcome [13] | outcome [14] | outcome [16] | outcome [17]

CN1CCCC1
inactive: outcome [1] | Potency [2] | outcome [18] | Potency [3] | Potency [4] | outcome [6] | outcome [7] | outcome [8] | outcome [9] | outcome [10] | outcome [13] | outcome [14] | outcome [16] | outcome [17]

CCC(C)S (centres undefined)
inactive: activation [1] -2.85% [at 3.72 µM] | activation [2] 1.12% [at 3.63 µM] | activity change, negative = cytotoxicity [18] -9.49% [at 3.63 µM] | activity, negative = cytotoxicity [3] -7.36% [at 3.63 µM] | activity change, negative = cytotoxicity [4] 9.33% [at 3.63 µM] | fluorescence, relative to Rose Bengal [6] -0.0609% [at 3.72 µM] | fluorescence, % of fluorescein control [7] -0.0052% [at 3.72 µM] | fluorescence, % of triamterene [8] 0.0233% [at 3.72 µM] | fluorescence, % of fluorescent control [9] 0.243% [at 3.72 µM] | fluorescence, % of fluorescein [10] 0.0934% [at 3.72 µM] | activity change [12] -0.0524% [at 3.72 µM] | fluorescence, % of fluorescent control [13] -0.0589% [at 3.72 µM] | fluorescence, % of Rose Bengal [14] -0.203% [at 3.72 µM] | fluorescence, % of fluorescent control [15] -0.0422% [at 3.72 µM] | fluorescence, % of fluorescein control [16] 0.0002% [at 3.72 µM] | fluorescence, % of fluorescent control [17] -0.0637% [at 3.72 µM] | activation [19] -0.406% [at 3.1 µM] | activity change, negative = inhibition [20] 1.31% [at 3.15 µM]
